Reference: PubChem BioAssay (NCATS)
Inconclusive results are not listed. Activity calls are given as the source filed them. Calls come from the whole dose curve; as a rule, active = well fitted cell-killing curve with a large enough effect; inconclusive = small, poorly fitted or top-dose-only effect, or effect the other way; inactive = flat fitted curve, though single readings scatter.

How the values were obtained:
Assay in all cases: Primary qHTS to identify gynecologic anti-cancer compounds using libraries of approved drugs and bioactive compounds (AID 1345084); note: nearly all actives have a fitted effect of over 55% in size
Conditions in all cases: Gynecologic cancer cell panel viability, ATPlite luminescence, 48 h; series mostly up to 57.5 µM
OV90 = system: OV90
Procedure, shortened: (§1)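 48 h compound exposure at 37 C, 5% CO2; five-point qHTS. ATPlite luminescence readout of cell ATP.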

PA-1 = system: PA-1
Procedure, shortened: as §1

SKOV3 = system: SKOV3
Procedure, shortened: as §1

Tov-21-G = system: Tov-21-G
Procedure, shortened: as §1

Tov112D = system: Tov112D
Procedure, shortened: as §1
% is set by controls: 0 for no effect and ±100 for the full control effect.

CC(CC(C)O[C@@H]1O[C@H](CO)[C@@H](O)[C@H](O)[C@H]1O)OC(=O)/C=C/c1ccc(O)cc1 (stereo not given in full)
inactive: Potency (OV90) | Potency (PA-1) | Potency (SKOV3) | Potency (Tov-21-G) | Potency (Tov112D)

C=C(C(=O)O)[C@H]1C[C@]2(C)C(=O)CC[C@]23O[C@H]1C[C@@H]3C
inactive: Potency (OV90) | Potency (PA-1) | Potency (SKOV3) | Potency (Tov-21-G) | Potency (Tov112D)

CC1(C)CC[C@]2(C(=O)O[C@@H]3O[C@H](CO)[C@@H](O)[C@H](O)[C@H]3O)[C@H](O)C[C@]3(C)C(=CCC4[C@@]5(C)CC[C@H](O[C@@H]6OC[C@@H](O)[C@H](O)[C@H]6O)[C@@](C)(C(=O)O)C5CC[C@]43C)[C@@H]2C1 (stereo not given in full)
inactive: Potency (OV90) | Potency (PA-1) | Potency (SKOV3) | Potency (Tov-21-G) | Potency (Tov112D)

COc1cccc(C(=O)NCCNc2nc3cc(C)cc(C)c3cc2C#N)c1
inactive: Potency (OV90) | Potency (PA-1) | Potency (SKOV3) | Potency (Tov-21-G) | Potency (Tov112D)

CC(=O)O[C@H]1C[C@@]2(C)[C@@H](CC[C@H]3[C@@]4(C)C=CC(=O)[C@@H](C)[C@@H]4[C@H](OC(C)=O)C(=O)[C@@]32C)/C1=C(\CCC=C(C)C)C(=O)O
inactive: Potency (OV90) | Potency (PA-1) | Potency (SKOV3) | Potency (Tov-21-G) | Potency (Tov112D)

CC(NC(=O)c1ccccc1N)C(=O)O (stereo not given)
inactive: Potency (OV90) | Potency (PA-1) | Potency (SKOV3) | Potency (Tov-21-G) | Potency (Tov112D)

CCN=C1N[C@@H]2[C@@H](O)[C@H](O)[C@@H](CO)O[C@@H]2S1
inactive: Potency (OV90) | Potency (PA-1) | Potency (SKOV3) | Potency (Tov-21-G) | Potency (Tov112D)

O=C(O)/C=C/c1ccc2occc2c1O[C@@H]1O[C@H](CO)[C@@H](O)[C@H](O)[C@H]1O
inactive: Potency (OV90) | Potency (PA-1) | Potency (SKOV3) | Potency (Tov-21-G) | Potency (Tov112D)

CCCCCOC(=O)Nc1nc(=O)n(C2O[C@H](C)[C@@H](O)[C@H]2O)cc1F (stereo not given in full)
inactive: Potency (OV90) | Potency (PA-1) | Potency (SKOV3) | Potency (Tov-21-G) | Potency (Tov112D)

CC1=C2CC(=O)C(C)CC/C=C(\C)CC2(O)OC1=O (stereo not given)
inactive: Potency (OV90) | Potency (PA-1) | Potency (SKOV3) | Potency (Tov-21-G) | Potency (Tov112D)

CCC(C)/C=C(C)/C=C/C(=O)C1CCC(O)C(C)(O)C1=O (stereo not given)
inactive: Potency (OV90) | Potency (PA-1) | Potency (SKOV3) | Potency (Tov-21-G) | Potency (Tov112D)

N=C(N)c1ccc2nc(-c3cc(CC(=O)NC(CC(=O)O)C(=O)O)cc(-c4cc(S(N)(=O)=O)ccc4O)c3O)[nH]c2c1 (stereo not given)
inactive: Potency (OV90) | Potency (PA-1) | Potency (SKOV3) | Potency (Tov-21-G) | Potency (Tov112D)

CCCC(=O)Nc1cccc(NC(=O)c2ccccc2Br)c1
inactive: Potency (OV90) | Potency (PA-1) | Potency (SKOV3) | Potency (Tov-21-G) | Potency (Tov112D)

COC(=O)C(CC1(O)c2ccccc2N2C(=O)C(C)(C)N(O)C21)n1cnc2ccccc2c1=O (stereo not given)
inactive: Potency (OV90) | Potency (PA-1) | Potency (SKOV3) | Potency (Tov-21-G) | Potency (Tov112D)

C/C=C1\[C@H](O[C@@H]2O[C@H](CO)[C@@H](O)[C@H](O)[C@H]2O)OC=C(C(=O)O)[C@H]1CC(=O)OCCc1ccc(O)cc1
inactive: Potency (OV90) | Potency (PA-1) | Potency (SKOV3) | Potency (Tov-21-G) | Potency (Tov112D)

COc1cc2c(c(OC)c1O)C(c1ccc(O)cc1)C1C(=O)OC3C(COC(=O)C1=C2)OC(CO)(OC1OC(COC(=O)/C=C/c2ccc(OC4OC(C)C(O)C(O)C4O)cc2)C(O)C(O)C1O)C3O (stereo not given)
inactive: activity change, negative = cytotoxicity (OV90) 10.3% [at 11.6 µM] | activity change, negative = cytotoxicity (PA-1) -0.775% [at 11.6 µM] | activity change, negative = cytotoxicity (SKOV3) 25.2% [at 11.6 µM] | activity change, negative = cytotoxicity (Tov-21-G) -2.98% [at 11.6 µM] | activity change, negative = cytotoxicity (Tov112D) -3.14% [at 11.6 µM]

C[C@@H]1CC[C@]2(C(=O)O[C@@H]3O[C@H](CO[C@@H]4O[C@H](CO)[C@@H](O[C@@H]5O[C@@H](C)[C@H](O)[C@@H](O)[C@H]5O)[C@H](O)[C@H]4O)[C@@H](O)[C@H](O)[C@H]3O)CC[C@]3(C)C(=CCC4[C@@]5(C)C[C@@H](O)[C@H](O)[C@@](C)(CO)C5CC[C@]43C)C2[C@H]1C (stereo not given in full)
inactive: activity change, negative = cytotoxicity (OV90) -1.43% [at 11.6 µM] | activity change, negative = cytotoxicity (PA-1) 6.43% [at 11.6 µM] | activity change, negative = cytotoxicity (SKOV3) 21.1% [at 11.6 µM] | activity change, negative = cytotoxicity (Tov-21-G) 3.06% [at 11.6 µM] | activity change, negative = cytotoxicity (Tov112D) 3.29% [at 11.6 µM]

CC(C)C1CCC(CO)=CC1/C=C(\CO)C(=O)OCC1(O)CCC(C(C)C)C2C=C(C(=O)O)COC(=O)C21 (stereo not given)
inactive: Potency (OV90) | Potency (PA-1) | Potency (SKOV3) | Potency (Tov-21-G) | Potency (Tov112D)

C=C(C(=O)O)[C@@H]1CC[C@H](C)[C@@H]2CC(=O)C(C)=C2C1
inactive: Potency (OV90) | Potency (PA-1) | Potency (SKOV3) | Potency (Tov-21-G) | Potency (Tov112D)

O=C(C1OC1/C=C/c1ccc2c(c1)OCO2)N1CCCCC1 (stereo not given)
inactive: Potency (OV90) | Potency (PA-1) | Potency (SKOV3) | Potency (Tov-21-G) | Potency (Tov112D)

C=C(COC(=O)CC(C)C)C1Cc2cc(C(C)=O)ccc2O1 (stereo not given)
inactive: Potency (OV90) | Potency (PA-1) | Potency (SKOV3) | Potency (Tov-21-G) | Potency (Tov112D)
